# The whole screen tested about 360,000 compounds, of which about 25,000 (6.9%) were called active. Where a call stands in place of a potency, no number is given. Roughly 9% stayed inconclusive and do not appear here. The call rests on the fitted dose curve; in most records, active means well fitted inhibition curve with a large enough effect; inconclusive means small, poorly fitted or top-dose-only effect; inactive means flat fitted curve, though single readings scatter. Only a selection was taken, and actives are over-represented in it overall.
# Target: Luciferin 4-monooxygenase (Photinus pyralis) (UniProt P08659)
# Assay: qHTS profiling assay for firefly luciferase inhibitor/activator using purifed enzyme and Km concentrations of substrates (counterscreen for miR-21 project); further: nearly all actives have a fitted effect of over 55% in size
# Details: purified FLuc, luminescence inhibition; series mostly up to 57.5 µM
# Outline: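 Biochemical qHTS of compounds, final roughly 60 µM downward over six points, against 10 nM purified firefly luciferase using Km concentrations of substrates (10 uM D-luciferin, 10 uM ATP) in Tris acetate pH 7.5 buffer; luminescence output.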
# Potency means the concentration at half of the fitted maximal effect.
# Sequence of Luciferin 4-monooxygenase (Photinus pyralis) (P08659 whole entry, looked up): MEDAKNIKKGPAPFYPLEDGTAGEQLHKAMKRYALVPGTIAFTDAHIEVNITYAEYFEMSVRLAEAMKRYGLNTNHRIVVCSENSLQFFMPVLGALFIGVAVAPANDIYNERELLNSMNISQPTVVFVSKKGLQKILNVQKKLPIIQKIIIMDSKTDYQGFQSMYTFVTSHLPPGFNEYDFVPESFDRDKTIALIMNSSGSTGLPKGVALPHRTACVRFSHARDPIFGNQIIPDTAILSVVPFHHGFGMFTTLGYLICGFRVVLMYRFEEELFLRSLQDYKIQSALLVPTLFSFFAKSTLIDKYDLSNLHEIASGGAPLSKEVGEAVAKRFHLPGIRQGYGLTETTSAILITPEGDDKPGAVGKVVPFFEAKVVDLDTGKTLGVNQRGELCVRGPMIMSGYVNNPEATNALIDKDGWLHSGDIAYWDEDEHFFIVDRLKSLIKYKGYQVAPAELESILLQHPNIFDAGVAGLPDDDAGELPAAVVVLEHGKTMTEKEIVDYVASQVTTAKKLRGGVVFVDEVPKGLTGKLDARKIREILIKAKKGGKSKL
row,SMILES,Potency
1,CCCc1cc(-c2n[nH]c(=S)n2Cc2ccccc2)cs1,inactive
2,Cc1[nH]c2ccccc2c1C(c1ccccc1)c1cccs1 (stereo unspecified),inactive
3,Cc1cc(C)c2sc(NC(=O)c3ccc(S(=O)(=O)N4CCCC4)cc3)nc2c1,inactive
4,Cc1cccc(-n2c(=O)c3c(c4cc(C)ccc4n3C)n(CC(=O)Nc3ccccc3Cl)c2=O)c1,inactive
5,COCc1c(C(=O)OCC(=O)Nc2ccc(OC(F)F)cc2)oc2ccccc12,inactive
6,Cc1c(C(=O)N(C)C)sc2c1c(=O)n(-c1ccc(F)cc1)c(=O)n2CC(=O)N(C)c1ccccc1,inactive
7,COc1ccc(NC(=O)C(Br)C(C)C)cc1 (stereo unspecified),inactive
8,O=C(CCc1cn(Cc2ccc(F)cc2)c2ccccc12)NC1CCCCC1,inactive
9,CCOC(=O)/C(C#N)=C/c1ccc(OCC(=O)Nc2ccccc2)c(OC)c1,inactive
10,O=C(/C=C\c1ccc2c(c1)OCO2)NC1(C(=O)Nc2ccc3c(c2)OCCO3)CCCCC1,inactive
11,COc1ccc(NC(=O)Cn2c(=O)cc(C)c3c(C)nn(-c4cccc(Cl)c4C)c32)cc1OC,inactive
12,COc1ccc(OCc2ccc(-c3nc4ccccc4c(=O)n3N)o2)cc1,12 µM (active)
13,O=C(Cn1cnc2c(oc3ccccc32)c1=O)Nc1ccc(OC(F)(F)F)cc1,inactive
14,Cc1ccccc1Nc1nc(-c2cccnc2)cs1,6.01 µM (active)
15,O=C(C1COc2ccccc2O1)N(Cc1cccnc1)c1nc2c(F)cc(F)cc2s1 (stereo unspecified),inactive
16,CSc1ccccc1NC(=O)COC(=O)CCCOc1ccc(C)cc1,inactive
17,Cc1nnc(SCc2ccc(C(=O)c3ccc(Cl)cc3)o2)n1-c1ccccc1,15.1 µM (active)
18,CCN1CCN(C(=O)CSc2ccc(C)cc2)CC1,inactive
19,O=C(N/N=C/c1ccsc1)c1cc(O)cc(O)c1,21.3 µM (active)
20,CSc1nc(=O)c2c(n1C)NC(=O)CC2c1ccccc1OC(C)C (stereo unspecified),inactive
21,CC(=O)COc1ccc2c(-c3ccccc3)cc(=O)oc2c1,16.9 µM (active)
22,COC(=O)c1cc(NC2c3ccccc3C(=O)N2c2ccc(Cl)cn2)cc(C(=O)OC)c1 (stereo unspecified),6.01 µM (active)
23,COc1ccc(OCCCC(=O)NCCc2ccccc2)cc1,inactive
24,COc1cccc(NC(=O)CSc2nnc(-c3cccnc3)o2)c1,inactive
25,CC(=O)c1cccc(CN2CCC(CO)(Cc3ccccc3)CC2)c1,inactive
26,CC(=O)Nc1ccc(S(=O)(=O)Nc2nccc(/C=C/c3ccccc3F)n2)cc1,inactive

row,SMILES,Potency
1,COc1ccc(NS(=O)(=O)c2cc(NC(=O)/C=C/c3cc(OC)c(OC)c(OC)c3)ccc2N2CCCCC2)cc1,inactive
2,O=C(Nc1ccc(N2CCOCC2)c(Cl)c1)c1ccc(S(=O)(=O)N2CCOCC2)cc1,inactive
3,C=CCSc1ccc(S(=O)(=O)N2CCN(C)CC2)cn1,inactive
4,CCOc1ccc(NC(=O)c2c(NCc3cccc(OC)c3OC)sc3c2CCC3)cc1,inactive
5,COC(=O)C1C(=O)c2c([nH]c(C(=O)OCCSC)c2C)CC1C (stereo unspecified),7.57 µM (active)
6,Cc1ccc(N(CC(=O)NCC(C)c2ccccc2)S(=O)(=O)N(C)C)cc1 (stereo unspecified),inactive
7,CCOc1ccc(C(=O)NCC(=O)N2CCCCCCC2)cc1OCC,inactive
8,Clc1ccc(Nc2nc(-c3cccs3)cs2)nc1,1.51 µM (active)
9,Cc1ccc2c(c1)-c1c(cnn1CC(=O)Nc1ccccc1C#N)CO2,inactive
10,CCc1ccc2oc(-c3ccc(C)c(NC(=O)/C=C/c4ccco4)c3)nc2c1,3.01 µM (active)
11,O=C(C1CC(=O)N(C2CCCC2)C1)N1CCN(c2cccc(C(F)(F)F)c2)CC1 (stereo unspecified),inactive
12,COc1ccc(C(=O)COC(=O)c2ccc3ccccc3n2)cc1,21.3 µM (active)
13,Cc1ccc(S(=O)(=O)N(CC(=O)Nc2ccc(Cl)cc2Cl)c2ccccc2C)cc1,inactive
14,COc1ccc(C2(C)NC(=O)N(CC(=O)c3ccc4c(c3)OCO4)C2=O)cc1 (stereo unspecified),inactive
15,CCOc1ccc(NC(=O)CC(Cc2ccc(Cl)cc2)C(=O)O)cc1 (stereo unspecified),inactive
16,CCCC(NCC(=O)Nc1ccccc1C(=O)NC1CC1)c1ccccc1 (stereo unspecified),inactive
17,Cc1cc(Br)ccc1SCC(=O)OCC(=O)NCc1ccc2c(c1)OCO2,inactive
18,COc1ccccc1NC(=O)c1ccc(N2CC3CC(C2)c2cccc(=O)n2C3)c(NC(=O)c2cccnc2)c1 (stereo unspecified),inactive
19,O=C(c1ccco1)N1CCN(C(=O)c2ccc(COc3ccc(F)cc3)o2)CC1,inactive
20,COc1ccc(CC(=O)Nc2ccc(-c3nc4ccccc4s3)c(C)c2)cc1,inactive
21,COc1ccc(N2CCN(c3nc(-c4ccccc4F)nc4ccccc34)CC2)cc1,inactive
22,Cc1ccc(NC(=O)CN2C(=O)CC(C)Sc3ccccc32)c(C)c1 (stereo unspecified),inactive
23,Cc1ccc(-c2nn(CCC(=O)Nc3ccc(Cl)c(Cl)c3)c(=O)c3ccccc23)cc1,inactive
24,CC1CCCN(c2nc3c(S(=O)(=O)c4ccc(C(C)C)cc4)nnn3c3ccsc23)C1 (stereo unspecified),inactive
25,Cc1cnc(NC(=O)c2ccccn2)s1,2.69 µM (active)
26,Cc1ccc(C)c(NC(=O)NNC(=O)c2ccc3ccccc3c2O)c1,inactive

row,SMILES,Potency
1,COc1ccc(NC(=O)CSc2nccn2C2CCCC2)cc1OC,inactive
2,CCN(CC)CCNC(=O)c1ccc(NS(=O)(=O)c2ccc3c(c2)OCCO3)cc1,inactive
3,O=C(NCCN1CCCC(O)C1)c1cc(COc2c(F)cccc2F)on1 (stereo unspecified),inactive
4,CCCCN(C)CCCNC(=O)CN1N=C(c2ccc(OC)cc2)CCC1=O,inactive
5,CC(C)OCCCn1c(SCC(=O)c2ccccc2)nc2c(sc3ccccc32)c1=O,inactive
6,CCN(CC)S(=O)(=O)c1ccc(C(=O)N=c2sc3cccc(OC)c3n2C)cc1,inactive
7,Cc1ccsc1C(=O)OCC(=O)c1cc(C)n(CC2CCCO2)c1C (stereo unspecified),0.151 µM (active)
8,Cc1cc(C)nc(SCc2ccccc2C#N)n1,inactive
9,COc1ccc(-n2nc3c(c2NC(=O)c2ccc(N4C(=O)CCC4=O)cc2)CSC3)cc1,inactive
10,Cc1ccc(CNC(=O)CSc2nnc3c(n2)[nH]c2ccc(F)cc23)cc1,inactive
11,Cc1ccc(C(=O)Nc2c(C(=O)NC(C)(C)C)oc3ccccc23)cc1,inactive
12,CN(C(=O)CSc1nnc(-c2ccc3c(c2)OCO3)o1)C1CCS(=O)(=O)C1 (stereo unspecified),inactive
13,CC(C)CNC(=O)C(=O)Nc1ccc(N(C)C)cc1,10.7 µM (active)
14,COc1ccc(CNC(=O)C(C)n2nc(C)c3c(C)n(-c4ccccc4)nc3c2=O)c(OC)c1 (stereo unspecified),inactive
15,CCOC(=O)c1c(CNCc2ccccc2F)c2sc(C)cc2n1C,inactive
16,CC(C)C(=O)Nc1ccc2oc(=O)ccc2c1,inactive
17,Cc1ccnc(Nc2nc3ccccc3s2)n1,1.9 µM (active)
18,O=C(O)C1CCN(C(=O)OCc2ccccc2)CC1,10.7 µM (active)
19,CC(=O)Nc1ccccc1Sc1ccc2c3c(cccc13)C(=O)N(c1ccc(C)cc1)C2=O,inactive
20,CC(=O)Nc1ccc(NC(=O)CSc2nnc(C3CC3)n2-c2ccccc2)cc1,inactive
21,O=C(Nc1ccon1)c1sc2ccccc2c1Cl,7.57 µM (active)
22,CCc1c(-c2ccccc2)nc(N)c(C#N)c1-c1cccs1,inactive
23,O=C(CCS(=O)(=O)c1ccccc1Cl)Nc1ccc(S(=O)(=O)Nc2ncccn2)cc1,inactive
24,O=C(CSc1nc2ccccc2nc1Cc1ccccc1)N1CCCCC1,inactive
25,CC1=NNC(=O)C1CCC(=O)N/N=C\c1cccc(Cl)c1 (stereo unspecified),inactive
26,CCc1ccc(C2C(C(=O)Nc3ccccc3)=C(C)Nc3c(C(=O)Nc4ccc(C)cc4)cnn32)cc1 (stereo unspecified),inactive

row,SMILES,Potency
1,Cc1sc2ncnc(N3CCC(C(=O)Nc4ccc(F)cc4Cl)CC3)c2c1C,inactive
2,CCc1cc2c(cc3c(=O)n(CC(=O)NCc4cccc(Cl)c4)nc(CC)n32)s1,inactive
3,Cc1cccc(NC(=S)Nc2ccc(Cl)c(Cl)c2)c1,inactive
4,CCCCN(C(=O)C1CCC1)c1c(N)n(Cc2ccccc2)c(=O)[nH]c1=O,inactive
5,CCOC(=O)c1c(C)nc2c(c1C)c(=O)oc1ccccc12,16.9 µM (active)
6,CCNC(=O)Cn1nc(C)n2c(cc3c(OC)cccc32)c1=O,inactive
7,O=C(O)Cc1ccc(NC(=O)Nc2cccc3ccccc23)cc1,inactive
8,Cn1cncc1COC(=O)c1ccc(Cl)cc1,inactive
9,O=C(O)c1ccc(N/N=C/c2cn(-c3ccccc3)nc2-c2cccs2)cc1,0.107 µM (active)
10,CCOC(=O)c1cnc(SCc2nc(N)nc(Nc3ccc(OC)cc3)n2)nc1N,19 µM (active)
11,COc1ccccc1OCc1ccc(C(=O)N2CCN(C)CC2)o1,inactive
12,COC(=O)c1scc(-c2ccccc2)c1S(=O)(=O)Nc1ccccc1,inactive
13,CCCC12CN3CC(CCC)(CN(C1)C3c1c[nH]c3ccc(OC)cc13)C2=O (stereo unspecified),inactive
14,CC(C)(C)[Si](OCC[C@@H]1C[C@@]1(C)[C@@H](NP(=O)(c1ccccc1)c1ccccc1)c1ccccc1)(c1ccccc1)c1ccccc1,inactive
15,COCc1nc2ccccc2n1Cc1ccccc1Br,inactive
16,O=C(Cc1ccccc1)Nc1ccc(NC(=O)c2cccnc2)cc1,inactive
17,CCOc1cccc(/C=N/NC(=S)NCCN2CCOCC2)c1O,inactive
18,O=C(CSCc1ccc(Cl)cc1)N1CCN(Cc2ccc3c(c2)OCO3)CC1,inactive
19,CCc1ccc(-c2cc3c(=O)n(CC(=O)NCCCN4CCN(Cc5ccccc5)CC4)nc(C)n3n2)cc1,8.49 µM (active)
20,CCc1ccc(S(=O)(=O)c2nnn3c2nc(NCc2ccccc2OC)c2cc(Cl)ccc23)cc1,inactive
21,Cc1cccc(-n2ccnc2SCC(=O)Nc2cc(C(F)(F)F)ccc2Cl)c1,inactive
22,Cc1cccc(C(=O)NCCc2nc3ccccc3n2Cc2ccccc2Cl)c1,inactive
23,COC(=O)c1ccc(OC)c(Cn2c(=O)n(Cc3ccccc3)c(=O)c3c2c2cc(OC)ccc2n3C)c1,inactive

# Reference: PubChem BioAssay AID588342 (National Center for Advancing Translational Sciences (NCATS), 2011)
